An excerpt weighted towards active compounds, which were near 9.2% of everything screened.
NPC1 promoter act – qHTS Assay for NPC1 Promoter Activators. Huh7 NPC1 promoter luciferase reporter, 24 h. Potency, µM (series often up to 9.22 µM), for the others: at the highest dose activation, usual class: activators. 320,000 tested, 2.4% active; note: % of control where 0% means no effect; nearly all actives have a fitted effect of over 60% in size
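Compounds in DMSO were transferred onto Huh7 NPC1-luciferase reporter cells pre-incubated 2 h; after 24 h at 37 °C, Amplite reagent was dispensed and luminescence recorded 10 min later.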
FLuc modulator – qHTS profiling assay for firefly luciferase inhibitor/activator using purifed enzyme and Km concentrations of substrates (counterscreen for miR-21 project) | Luciferin 4-monooxygenase (Photinus pyralis), P08659 | purified FLuc, Km substrates, luminescence inhibition | Potency, µM (top dose mostly 57.5 µM), for inactives: at the top dose activity change, negative = inhibition, usual class: inhibitors | 360,000 tested, 6.9% active | AID 588342, 2011;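 note: plate controls were vehicle for no effect and reference inhibitor for full effect; nearly all actives have a fitted effect of over 55% in size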
Target sequence (P08659 whole entry, looked up): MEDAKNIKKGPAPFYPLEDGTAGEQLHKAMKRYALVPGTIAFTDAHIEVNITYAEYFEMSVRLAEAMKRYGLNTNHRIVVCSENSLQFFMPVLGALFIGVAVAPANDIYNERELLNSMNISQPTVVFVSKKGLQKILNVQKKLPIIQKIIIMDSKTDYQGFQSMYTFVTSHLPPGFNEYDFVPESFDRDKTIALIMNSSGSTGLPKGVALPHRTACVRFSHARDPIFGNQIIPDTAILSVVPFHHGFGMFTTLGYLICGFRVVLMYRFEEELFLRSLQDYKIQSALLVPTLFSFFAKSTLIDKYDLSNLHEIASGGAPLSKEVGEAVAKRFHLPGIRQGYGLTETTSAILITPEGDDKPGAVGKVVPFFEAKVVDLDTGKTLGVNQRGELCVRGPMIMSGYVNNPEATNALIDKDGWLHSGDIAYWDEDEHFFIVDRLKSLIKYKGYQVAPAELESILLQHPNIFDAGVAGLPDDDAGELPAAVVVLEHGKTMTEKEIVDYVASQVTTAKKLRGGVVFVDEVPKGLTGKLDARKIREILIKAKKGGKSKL
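Purified P. pyralis luciferase (10nM final) with 10uM D-luciferin and 10uM ATP (Km levels) in 50mM Tris acetate pH 7.5, 10mM Mg acetate, 0.01% Tween-20, 0.05% BSA; qHTS 6-point titration, ~60 µM downward; luminescence read.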
SMN2 splice up – qHTS Assay for Enhancers of SMN2 Splice Variant Expression | HEK293 SMN2-luciferase splicing reporter, luminescence, 30-36 h | Potency, µM (series often up to 46.1 µM), without a hit: top-dose activity change, positive = activation, most hits filed as activators | 210,000 tested, 2.8% active | AID 1458, 2008; note: % of control where 0% means no effect; nearly all actives have a fitted effect of over 55% in size
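HEK293 cells carry an SMN2 minigene-luciferase reporter in which exon 7 inclusion puts luciferase in frame. Cells were seeded at 2000 cells/well, attached for 10-12 hours, then exposed to compounds for 30-36 hours at 37C before ONE-Glo luminescence.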
Rab9 prom act – qHTS Assay for Rab9 Promoter Activators. Huh7 Rab9 promoter-luciferase reporter, luminescence, 24 h. Potency, µM (top dose mostly 9.22 µM), without a hit: at the top dose activation, negative = inhibition, most hits filed as activators. 320,000 tested, 2.8% active; note: % of control where 0% means no effect; nearly all actives have a fitted effect of over 60% in size
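Promoter activation is measured as luciferase luminescence in Huh7 cells stably transfected with a Rab9 promoter–luciferase construct, following 24 h compound exposure at 37 °C and 10 min reagent incubation at ambient temperature.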
ELG1 repair inh – qHTS screen for small molecules that inhibit ELG1-dependent DNA repair in human embryonic kidney (HEK293T) cells expressing luciferase-tagged ELG1 | Potency, µM (series often up to 46.1 µM), inactives show at the top dose activity change, negative = inhibition, most hits filed as inhibitors | 330,000 tested, 2.3% active | AID 504467, 2011 | HEK293T ELG1-luciferase reporter, luminescence, 16 h; DNA damage induced by 5-fluorouridine; note: % is set by controls: 0 for no effect and ±100 for the full control effect; nearly all actives have a fitted effect of over 55% in size
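Quantitative HTS, concentration-response format. 2,000 cells/well co-treated with 5-fluorouridine and compound, 16 hr in 5% CO2 at 37 °C; ONE-Glo luminescence read after 30 min.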
ELG1 genotoxic – qHTS screen for small molecules that induce genotoxicity in human embryonic kidney (HEK293T) cells expressing luciferase-tagged ELG1; 330,000 tested, 1.3% active; HEK293T ELG1-luciferase reporter, luminescence, 16 h; Potency, µM (series often up to 46 µM), without a hit: top-dose activity change, positive = activation, actives largely listed as activators; note: % of control where 0% means no effect; nearly all actives have a fitted effect of over 60% in size
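HEK293T cells expressing luciferase-tagged ELG1 were exposed to compound or DMSO vehicle for 16 hr at 37 °C and 5% CO2. Luciferase activity was then measured with ONE-Glo after 30 min at room temperature.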
* marks the source's active call; other numbers are inactive results; ? = inconclusive; / = no result shown; [ ] = dose if it differs, or a comment. Calls come from the whole dose curve; as a rule, active = well fitted curve in the direction sought with a large enough effect; inconclusive = small, poorly fitted or top-dose-only effect, or another doubt; inactive = no such curve, though single readings can be large; an effect the other way counts as inactive or inconclusive. Potency is the fitted concentration of half-maximal effect.

SMILES	NPC1 promoter act	FLuc modulator	SMN2 splice up	Rab9 prom act	ELG1 repair inh	ELG1 genotoxic
CCCn1cnc2c(SCC(=O)O)nc(N)nc21	/	/	-15%[9.22 µM]	/	/	/
COc1ccccc1-c1noc(-c2ccccc2C(=O)NCC2CCCO2)n1 (stereo not drawn)	1%	15µM*	/	1%	-1%	-3%
CCOc1ccc2[nH]c3c(N4CCN(C(=O)c5ccco5)CC4)ncnc3c2c1	-1%	?	/	-4%	-11%	-9%
O=C(CN1C2CCCC1CC(NC(=O)C1CCCCC1)C2)Nc1ccccc1C(F)(F)F (stereo not drawn)	-7%	2%	/	1%	15µM*	-15%
CCN(CC(=O)Nc1ccc(C(C)=O)cc1)CC(=O)Nc1ccccc1C(F)(F)F	-3%	-2%	/	-7%	-13%	0%
CC(NC(=O)COc1ccc(S(=O)(=O)N2CCCC2)cc1)c1ccccc1 (stereo not drawn)	0%	0%	/	-4%	11%	-9%
N/C(=N\OC(=O)N1CCOCC1)c1ccccc1	24%	17µM*	-75%	27%	19%	6%
CCCC(=O)c1ccc(N2CCCC2)c(F)c1	28%	15µM*	20%	?	?	?
COC(=O)C(Cc1c[nH]c2ccccc12)NC(=O)c1ccc2nc[nH]c2c1 (stereo not drawn)	-3%	2.4µM*	/	-2%	?	3%
O=c1[nH]c(SCc2cccc(F)c2)nc2c1CCCC2	1%	4%	-1%	-12%	10%	1%
Cc1ccc2oc(-c3ccc(C)c(NC(=S)NC(=O)c4cccs4)c3)nc2c1	19%	6µM*	?	29%	?	8.2µM*
O=C(Nc1ccccn1)c1ccc(S(=O)(=O)N2CCCCC2)cc1	?	13µM*	/	?	?	9.2µM*
CCOc1ccc(-c2nc3scc(-c4cccs4)c3c(=O)[nH]2)cc1	-21%	-4%	-3%	-3%	8%	10%
CCN(CC)S(=O)(=O)c1ccc(C(=O)NNC2=NS(=O)(=O)c3ccccc32)cc1	-1%	-13%	/	-3%	10%	2%
CN(C)/C=C/C(=O)c1ccc(Br)s1	-1%	?	11%	27%	?	?
C=Cc1ccc(CSc2nc(-c3ccccc3Cl)nc3c2Cc2c(CO)cnc(C)c2O3)cc1	/	-2%	/	/	/	/
Cc1oc2ccc(O)cc2c1C(=O)c1ccc([N+](=O)[O-])cc1	0%	2%	-17%	-1%	?	-6%
CC(=O)NCCCC(=O)NNC1CC(=O)N(c2cccc(Cl)c2)C1=O (stereo not drawn)	-2%	4%	/	-3%	?	-1%
CC1=NN(C(N)=S)C(=O)C1N=Nc1ccccc1C (stereo not drawn)	13%	21µM*	?	4%	?	1%
O=C(O)C(=O)/C(=C\c1ccc(Cl)cc1)c1ccc2ccccc2n1	6%	?	13µM*	23%	?	?
CN(C)c1ccc(C(=O)Nc2nc3c(s2)CCCC3)cc1	0.45µM*	0.24µM*	0.63µM*	0.32µM*	?	?
COc1ccc(C(=O)/C=C(\C)NCc2ccc3c(c2)OCO3)cc1	-2%	-16%	/	0%	11%	0%
C=CCNC(=S)Nc1sc2c(c1C(N)=O)CCCC2	14%	15µM*	/	10%	?	2%
Cc1ccc(O)c(NC(=O)CCC2CCCCC2)c1	?	7.6µM*	17%	24%	?	?
C/C(=N\OC(=O)c1cccc(C(F)(F)F)c1)c1sc(-c2ccccc2)nc1C	3.5µM*	5%	25µM*	4µM*	?	3%
SMILES	NPC1 promoter act	FLuc modulator	SMN2 splice up	Rab9 prom act	ELG1 repair inh	ELG1 genotoxic
Cc1ccc2c(COC(=O)C34CC5CC(CC(C5)C3)C4)cc(=O)oc2c1	?	?	21%	4µM*	?	?
COc1ccc(OC)c(C2CC(=O)c3c([nH]c(C(=O)OCC4CCCCC4)c3C)C2)c1 (stereo not drawn)	/	-8%	19%	/	/	/
O=C(O)Cc1ccc(NC2(c3ccccc3)C(=O)c3ccccc3C2=O)cc1	/	-11%	/	/	/	/
CCC(C)NC(=O)Cn1nc(Cc2ccncc2)c2ccccc2c1=O (stereo not drawn)	-4%	0%	/	-4%	2%	0%
O=C(NC(=S)Nc1ccccn1)c1ccccc1	0.32µM*	7.6µM*	/	0.13µM*	?	1.6µM*
Cc1ccc(C)c(NC(=O)c2cc(S(=O)(=O)N3CCN(c4cccc(Cl)c4)CC3)ccc2F)c1	/	1%	/	/	/	/
NC(=O)c1ccc(NC(=O)COC(=O)CC(NC(=O)c2ccccc2Cl)c2ccccc2)cc1 (stereo not drawn)	0%	-14%	-2%	-3%	3%	-1%
CC1CCC(NC(=O)c2ccc(CS(=O)(=O)c3c(Cl)cccc3Cl)o2)CC1 (stereo not drawn)	/	-2%	-12%	/	/	/
Cc1ccc(N2CCN(C(=O)c3cnn(-c4ccc(C)c(C)c4)c3C3CCNCC3)CC2)c(C)c1	/	0%	/	/	/	/
Cc1cc(O)c(C(=O)Nc2cccc(Cl)c2)c(=O)n1C	2.2µM*	3.4µM*	/	2.5µM*	?	10µM*
O=C1Nc2ccccc2SC1c1ccccc1 (stereo not drawn)	1%	-1%	/	-2%	8%	0%
CC1(C(=O)OCc2cc(=O)n3cc(Br)ccc3n2)CC1(Cl)Cl (stereo not drawn)	3.2µM*	13µM*	?	-27%	?	12µM*
Cc1cc2ccccn2c1C(=O)c1ccc(Cl)cc1	3%	?	-14%	15%	?	-4%
Cc1ccc(CNC(=O)COC(=O)c2cc(=O)[nH]c3ccccc23)cc1	/	/	/	/	?	3%
CC1(C)CC23C(=O)CCC(O)C2(C)CCC13 (stereo not drawn)	/	/	2%	/	/	/
O=C(CCCn1c(=O)c2sccc2n(Cc2ccc(F)cc2)c1=O)NCc1ccco1	0%	6%	-8%	0%	21µM*	-11%
O=Cc1ccc(OCc2cccc(C(F)(F)F)c2)cc1O	1%	?	24%	6%	8%	0%
CN1CCN(C(=O)/C=C/c2cn(-c3ccccc3)nc2-c2ccc3c(c2)OCCO3)CC1	-11%	-15%	3%	1%	10µM*	-8%
Cc1ccc(-c2csc(NC(=O)c3c(C)noc3C)n2)cc1C	3%	?	/	0%	9%	1%

Compound activity as filed in PubChem BioAssay.
